Screens (PubChem)
Hits are enriched below; roughly 3.6% of the tested compounds scored in any of these assays.
Pf apPOL block – Pf-apPOL DNA polymerase inhibition | Recombinant Pf-apPOL, molecular beacon fluorescence, 1.5 h | hit rate 0.25% among 210,000 | AID 1794808 | inhibition, % at 10 µM
mHTT CaM bind – mHTT-calmodulin interaction abrogation | AlphaScreen His-mHTT/GST-CaM binding, luminescence | inhibition, % at 15 µM | hit rate 3.6% among 190,000;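 also: 0% = both proteins with DMSO and 100% = one protein alone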
* hit, by the source's call; . = not tested or not shown. Rule as the data show it: active = inhibition above about 50%; inactive = the rest.

SMILES | Pf apPOL block | mHTT CaM bind
Cc1cccc2c1NC(c1ccc([N+](=O)[O-])cc1)C1CC=CC21 (stereo not drawn) | 3 | 17
CC(=O)N1c2ccccc2CCc2ccc([N+](=O)[O-])cc21 | -7 | 0
Cc1ccc(C(=O)NC(Nc2ccccc2C)C(Cl)(Cl)Cl)cc1 (stereo not drawn) | 0 | -6
COc1ccc(N(CC(=O)Nc2ccc(Cl)cc2C)S(C)(=O)=O)c(OC)c1 | -10 | 8
COc1ccc(C(CCN2CCN(c3ccccc3)CC2)c2c(OC)cc(OC)c3c(-c4ccccc4)cc(=O)oc23)cc1 (stereo not drawn) | -1 | 30
O=C1C2CCCCC2C(=O)N1c1ccc(NCCc2cccc(F)c2)c([N+](=O)[O-])c1 (stereo not drawn) | -20 | 14
CC(C)(C)c1cc(C2=C(N3CCOCC3)C(=O)c3ccccc3C2=O)cc(C(C)(C)C)c1O | -2 | 86*
N#Cc1c(SCC(=O)Nc2nccs2)sc2c(O)cc(=O)[nH]c12 | . | 51*
Cc1ccc(NC(=O)C2CC(=O)N(CCc3c[nH]c4ccc(Cl)cc34)C2)cc1C (stereo not drawn) | -2 | 100*
O=C(c1cnccn1)N1CCC(c2cc(-c3ccc(F)cc3)n[nH]2)CC1 | -6 | 12
CC1=C(C#N)C(=O)N(C)C(=O)/C1=C\c1ccc(-c2ccc(Br)cc2C(=O)O)o1 | -2 | 17
N#CC(C#N)=CNc1ccc(S(=O)(=O)c2ccc(NC=C(C#N)C#N)cc2)cc1 | -10 | .
COc1ccc(N2C(=O)C3C4C=CC(CO)(O4)C3C2=O)c([N+](=O)[O-])c1 (stereo not drawn) | 11 | -1
COc1ccc(N=Cc2c(C)[nH]n(-c3ccc(C)c(C)c3)c2=O)c([N+](=O)[O-])c1 | 3 | 5
CCC(C)NC(=O)C1CCN(c2ccc(NC(=O)Nc3ccc(C)cc3C)cn2)CC1 (stereo not drawn) | -4 | 0
Cc1ccc2c(S(=O)(=O)O)ccc(O)c2n1 | 0 | 24
COc1ccc(Cc2nnc3c4cnn(Cc5ccccc5)c4ncn23)cc1OC | 0 | -1
Cc1cc(O)c(C(c2cccnc2)c2c(O)cc(C)oc2=O)c(=O)o1 | 0 | 3
Cc1ccc(C(=O)N2CCc3c(c(C(=O)NCc4ccccc4)nn3C)C2)cc1 | -2 | 75*
COc1ccccc1CNc1ccc2c(c1)ncn2C1CCCCC1 | -4 | 55*
COc1ccc(/C=C2/SC(=Nc3ccccc3Cl)NC2=O)cc1 | -1 | 43
Cc1ccc(CCNC(=O)c2c[nH]n3c(=O)c(Cc4ccccc4F)c(C)nc23)cc1 | -15 | 31
O=C(COc1ccc(F)cc1)N1CCCC(c2ccnc(-c3ccccc3)n2)C1 (stereo not drawn) | -1 | 73*
Clc1cccc(N2CCN(c3ncnc4c3nc3n4CCCC3)CC2)c1 | 0 | 50
COc1cc(CN2CCN(c3cc(C)ccc3C)CC2)cc(I)c1O | -3 | 85*
SMILES | Pf apPOL block | mHTT CaM bind
Cc1c(Cl)cccc1NS(=O)(=O)c1cc2c(s1)CCN(C(=O)C1CCC1)C2 | -3 | 51*
O=C1NN(c2ccc(Cl)c(Cl)c2)C(=O)/C1=C/c1cc2c(cc1[N+](=O)[O-])OCO2 | -3 | 75*
Cc1sc2c(=O)n(C(C)C)cnc2c1C(=O)NCc1ccccc1 | 3 | 5
O=C(Nc1ccc(N2CCCN(C(=O)C3CC3)CC2)cc1)c1cc(-c2ccccc2)on1 | -4 | 13
COc1cccc(C(=O)N=c2sc(C)cn2CC(=O)N2CCCC2)c1 | 87* | 1
COc1ccccc1NCc1ccc([N+](=O)[O-])s1 | 11 | 31
COCCCNC(=O)c1ccc2nc(-c3cccs3)c(-c3cccs3)nc2c1 | 1 | -3
N#CC1=C(N)Oc2n[nH]c(-c3ccc(Cl)c(Cl)c3)c2C1c1cccc(O)c1 (stereo not drawn) | 0 | 100*
O=C(Cc1ccc(Cl)cc1)NCc1cccnc1 | 10 | -2
O=C(NCc1ccc(F)cc1)c1ccc(NC(=O)N2CC3CCCN3c3ccccc32)cc1 (stereo not drawn) | -1 | 54*
COc1ccc(C(O)(C#Cc2ccccc2)c2ccccc2)cc1 (stereo not drawn) | -2 | 60*
O=C(CSc1cn(Cc2ccccc2Cl)c2ccccc12)Nc1ccc2c(c1)OCO2 | -7 | 34
Oc1c(C(Nc2ccccn2)c2ccc(F)cc2)ccc2cccnc12 (stereo not drawn) | -8 | 98*
COc1ccccc1-c1cn[nH]c1-c1ccc(OCC=C(C)C)cc1O | -3 | 68*
COc1ccc(C2C3=C(CC(C)(C)CC3=O)Nc3nc(-c4ccc(O)cc4)nn32)cc1 (stereo not drawn) | 2 | 50*
Cc1ccc(S(=O)(=O)N(/C=C2\Sc3ccccc3C2=O)c2ccc([N+](=O)[O-])cc2)cc1 | -2 | 60*
O=C(NCc1ccccc1F)c1c(O)c2cccc3c2n(c1=O)CC3 | -3 | 0
COc1ccccc1N1CCN(Cc2cc[nH]c(=O)c2)CC1 | -2 | 15
CC(C)CC(=O)N1CCc2c(c(C(=O)NCc3ccccc3)nn2C)C1 | -7 | 18
O=C(O)COc1ccc2c(c1)OC(=Cc1ccc(Cl)c(Cl)c1)C2=O | 63* | -5
Cn1cc(CN2CCC(C(=O)NCCN3CCCCC3)CC2)c2cc(Cl)ccc21 | 1 | 1
O=CN1CCN(CCCc2ccccc2)CC1 | -11 | -4
CCc1cc(C2CCCN2C(=O)NCCC(C)C)on1 (stereo not drawn) | 1 | -4
Cc1ccc(NC(=O)C2CCN(c3ccc4c(c3)OCCO4)C2=O)cc1 (stereo not drawn) | -7 | 1
